D1 antagonist: Antagonist of Human D 1 Dopamine Receptor: qHTS; D(1A) dopamine receptor (Homo sapiens), P21728; HEK293 TREx D1 cells, calcium flux, dopamine EC80; hits give low values; activity change, negative = inhibition, % at 10 µM; 360,000 tested, 3.2% active; AID 504652, 2011; in the data active means activity change below about -30%; further: on the % scale 0 is the no-effect control and ±100 the full control effect
Target sequence (P21728 whole entry, looked up): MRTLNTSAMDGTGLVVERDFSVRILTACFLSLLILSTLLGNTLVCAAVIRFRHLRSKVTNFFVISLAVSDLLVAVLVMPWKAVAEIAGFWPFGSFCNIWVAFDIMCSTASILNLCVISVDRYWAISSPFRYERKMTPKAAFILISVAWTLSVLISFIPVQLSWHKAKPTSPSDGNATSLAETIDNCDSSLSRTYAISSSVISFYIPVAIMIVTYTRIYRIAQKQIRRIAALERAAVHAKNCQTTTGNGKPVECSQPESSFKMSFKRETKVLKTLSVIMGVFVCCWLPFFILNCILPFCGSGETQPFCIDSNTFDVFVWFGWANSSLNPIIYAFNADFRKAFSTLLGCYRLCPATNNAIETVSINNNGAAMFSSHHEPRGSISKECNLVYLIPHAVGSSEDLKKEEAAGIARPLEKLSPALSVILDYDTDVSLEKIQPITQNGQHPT
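Compound effects on dopamine-evoked calcium signalling were measured in tetracycline-induced HEK293 Trex D1 cells. Dopamine at EC80 followed a 180 s compound pre-read, and fluorescence was tracked kinetically for 180 s more.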
D1 agonist: Allosteric Agonists of the Human D1 Dopamine Receptor: qHTS; HEK293 T-REx D1 cells, calcium flux, agonist mode; activation, % at 2 µM; 360,000 tested, 1% active; further: 0% is about no effect
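Inducible HEK293 T-REx D1 cells, force-coupled to calcium signalling, were plated at 4000 cells/well with tetracycline and held overnight at 30 C. After no-wash calcium dye loading, compound-evoked calcium rise over 180 s flagged agonists.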
TRHR agonist: qHTS for Small Molecule Agonists and Allosteric Enhancers of Human TRH Receptor: Primary Screen for Agonists. Thyrotropin-releasing hormone receptor (Homo sapiens), P34981. TRHR cells, calcium flux fluo-8, FDSS agonist mode. activation, % at 2 µM. 360,000 tested, 0.18% active; further: 0% is about no effect
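TRHR-expressing cells loaded with fluo-8 calcium dye; 23 nL library compound pin-transferred, kinetic FDSS fluorescence (Ex 480/Em 530) recorded about 180 s for agonist-induced calcium release, before a 10 nM TRH EC20 addition for potentiator mode.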
TRHR PAM: qHTS for Small Molecule Agonists and Allosteric Enhancers of Human TRH Receptor: Primary Screen for Enhancers. Thyrotropin-releasing hormone receptor (Homo sapiens), P34981. TRHR cells, fluo-8 calcium fluorescence, EC20 TRH enhancement. enhancement, % at 2 µM. 360,000 tested, 0.66% active. AID 493056, 2011; in the data active means enhancement above about 30%; further: 0% is about no effect
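Enhancer read-out: after compound pinning and an initial kinetic agonist-mode read, an EC20 of TRH (10 nM final) was injected and fluo-8 calcium signal (Ex 480/Em 530) followed at 1 s/cycle for 100 cycles in TRHR-expressing cells.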
D1 PAM: Potentiators of Human D1 Dopamine Receptor: qHTS; 360,000 tested, 0.036% active; potentiation, % at 10 µM; HEK293 TREx D1 cells, calcium flux, dopamine EC20 potentiation; in the data active means potentiation above about 30%; further: 0% is about no effect
Starred values were filed as active, the others as inactive; x = no result shown. In the library only some 4.7% were active in any assay of this set; here they are far more common. Unless noted, no stated cut-off is given here; in the data, active means activation above about 30%; inactive means the rest.

SMILES | D1 antagonist | D1 agonist | TRHR agonist | TRHR PAM | D1 PAM
OC(CNCCc1ccc(C(F)(F)F)cc1)COc1cccc2ccccc12 (stereo not given) | 12 | 42* | 2 | 4 | 6
COc1ccc(C(=O)/C=C/C(=O)N(Cc2ccccc2)C(C(=O)NC2CCCCC2)c2ccncc2)c(O)c1 (stereo not given) | -10 | 3 | 0 | 12 | -2
Fc1ccc(-c2nc(Nc3ccc(F)c(Cl)c3)nc3c2COc2ccccc2-3)cc1 | -23 | 11 | 4 | -4 | 2
CC(C)(C)OC(=O)N1CCC(c2c(C(=O)N3CCN(c4ccccc4F)CC3)cnn2C(C)(C)C)CC1 | -10 | 0 | 3 | -14 | -6
COc1ccccc1OCC(=O)NNC(=O)c1ccc2c(=O)n3c(nc2c1)CCC3 | -8 | 4 | 0 | 5 | -1
O=c1c2cc3c(cc2nc2sc(Nc4ccc(F)c(Cl)c4)nn12)OCO3 | 5 | 55* | 0 | 4 | 3
N#Cc1c(N)nc2c3c(sc(=N)c2c1N)NC(=O)CC3c1ccccc1 (stereo not given) | -35* | -1 | -1 | -4 | -3
COc1ccccc1CCC(=O)OCC(=O)Nc1ccc(C)c(S(=O)(=O)N2CCCCC2)c1 | -33* | 4 | 1 | -19 | -7
COc1ccccc1C(=O)COC(=O)CCNS(=O)(=O)c1ccc(C)c(C)c1 | -1 | 7 | 0 | -1 | -4
Cc1ccc(Cl)cc1N1CCN(C(=O)c2cc3ccc4cccnc4c3[nH]2)CC1 | 0 | 18 | -1 | 30* | 4
CC1CCCCN1Cc1c(O)ccc2c(=O)c(-c3ccc(Cl)cc3)c(C(F)(F)F)oc12 (stereo not given) | 4 | 0 | 0 | 3 | -2
CC1C2CC(C(CN(C)C)/C2=N/O)C1(C)C (stereo not given) | -51* | 2 | 1 | -3 | -5
Cn1nnnc1SCc1cccc(CSc2nnnn2C)n1 | -9 | 4 | 1 | -3 | -3
O=C(c1ccccc1)c1ccc(NCCCn2ccnc2)c([N+](=O)[O-])c1 | -35* | 15 | -1 | 11 | -12
ONC(=Nc1ccccc1)c1ccc(Cl)cc1 | 1 | 1 | 0 | -2 | 8
Cc1nc(CCNC(=O)C2CCC(=O)N(Cc3cccc(F)c3)C2)sc1C (stereo not given) | -3 | 1 | 0 | 3 | -2
Cc1cc(C)cc(NC(=O)CSc2nncn3c2cc2occc23)c1 | 11 | 0 | 2 | -2 | -1
CCn1nc(C(=O)Nc2ccc(Cl)c(S(=O)(=O)N3CCOCC3)c2)c2ccccc2c1=O | -37* | 4 | 1 | -7 | -4
CC(CCN1CCN(c2ccc(F)cc2)CC1)c1ccccc1 (stereo not given) | -62* | 7 | 1 | 1 | 0
COc1ccc(CCN2CCC(Nc3nc4ccccc4n3Cc3ccc(F)cc3)CC2)cc1 | -21 | 112* | 2 | 2 | 7
COc1ccccc1CNS(=O)(=O)c1cc(-c2cc(C)no2)ccc1C | 7 | 14 | 0 | 10 | 3
O=C(Cc1cccc2ccccc12)NCC(=O)Nc1ccccc1F | -51* | 1 | 0 | 13 | -3
COC(=O)c1cccc(NC(=S)NCc2ccc(Cl)cc2)c1 | 0 | 35* | 1 | -8 | -6
Cc1cccc(OCC(=O)Nc2ccc(N3CCN(C(=O)c4ccccc4)CC3)cc2)c1 | -19 | 17 | 0 | -3 | -4
CCOc1ccccc1NS(=O)(=O)c1c(C)[nH]c(C)c1C(=O)N1CCCCC1 | -1 | 4 | 0 | -3 | -1
SMILES | D1 antagonist | D1 agonist | TRHR agonist | TRHR PAM | D1 PAM
Cc1c(O)c2ccccc2oc1=O | 1 | 1 | 0 | 39* | 2
Cc1ccc(-c2cc(C(=O)NCCc3ccccc3)c3c(-c4ccc(C)cc4)[nH]nc3n2)cc1 | 39 | 4 | 1 | 2 | -4
Cc1ccc(-c2csc(N(CCCN(C)C)C(=O)c3ccco3)n2)cc1 | -1 | 1 | 0 | 4 | 0
CCN(c1ccc(OC)cc1)S(=O)(=O)c1c(C(=O)N2CCCCCC2)c(C)n(C)c1C | -4 | 1 | 0 | 0 | 2
CCCCn1cnc2c(c(-c3ccccc3)c(-c3ccccc3)n2Cc2ccco2)c1=N | -3 | 47* | 1 | -12 | -8
CN(c1ccccc1)S(=O)(=O)c1ccc(C(=O)Nc2nnc(-c3ccco3)o2)cc1 | -32* | 4 | -1 | 7 | -2
CCNC(=S)N1CCN(c2nc(-c3ccc(F)cc3)cs2)CC1 | 4 | 3 | 0 | -4 | -5
COc1ccc(CCN(C)CCC(=O)Nc2cccc(C)c2)cc1OC | -33* | 3 | 1 | -2 | -5
CC(=O)N1CCc2c(sc3c2c(=O)n(-c2ccccc2C)c(=O)n3CC(=O)c2ccccc2)C1 | -14 | 6 | 0 | 7 | -2
CCc1ccc(NC(=O)Nc2cccc(OC)c2)cc1 | -31* | 9 | 0 | 14 | -1
Cc1ccc(Cn2ccsc2=NC(=O)COC(=O)c2ccc(O)cc2O)cc1 | -23 | 11 | 0 | 5 | 2
Fc1ccc(Nc2ccc(-c3ccc(F)cc3)nn2)cc1 | -45* | 2 | 1 | 10 | -8
CCN(CC)c1ccc(C2C(C(N)=O)=C(C)Nc3nc(SCc4ccccc4Cl)nn32)cc1 (stereo not given) | -7 | 2 | 1 | 0 | 0
CCCCNC(=S)Nc1ccc(-c2nc3ccc(C)cc3s2)cc1 | -47* | 4 | 0 | 4 | -10
O=C(CN1CCN(CC(=O)Nc2cccc(F)c2)CC1)NCC1(N2CCOCC2)CCCCC1 | 6 | 0 | -1 | 7 | 7
Cc1cccc(Cn2c(=O)n(CCCC(=O)NCc3ccccc3Cl)c(=O)c3ccccc32)c1 | 0 | 16 | -2 | 4 | 0
COCCCN(Cc1ccco1)C(=O)c1cc2c(s1)-c1ccccc1OC2 | -6 | 2 | 0 | -6 | -5
Cc1cn2c(=O)cc(COC(=O)c3cccc(NC(=O)c4ccccc4Cl)c3)nc2s1 | 4 | 2 | 0 | 0 | 0
CCn1nnc2cc(C(=O)NCC(c3ccccc3OC)N(C)C)ccc21 (stereo not given) | 10 | 2 | 1 | 13 | 10
COc1ccc(CNC(=O)C2CCC(CNS(=O)(=O)c3cccc4nsnc34)CC2)cc1 (stereo not given) | -46* | 3 | 0 | 0 | -4
Cc1nc2ccc(S(=O)(=O)N(C)CC(=O)Nc3cccc(C(F)(F)F)c3)cc2s1 | -33* | 18 | -2 | -4 | -2
CCOCCn1c(C)c(C(=O)OCC)c2cc(O)c3ccccc3c21 | -1 | -1 | -1 | 7 | -5
Cc1ccc(NC(=O)C2CCCN(S(=O)(=O)c3ccc4[nH]c(=O)ccc4c3)C2)cc1Cl (stereo not given) | -48* | 4 | 1 | -3 | -9

Bioassay records from PubChem BioAssay.
